Data from PubChem BioAssay AID1671192 (National Center for Advancing Translational Sciences (NCATS), 2021).
Results filed as inconclusive are left out. Activity calls are given as the source filed them. Calls follow the shape of the dose curve; as a rule, active = well fitted curve in the direction sought with a large enough effect; inconclusive = small, poorly fitted or top-dose-only effect, or another doubt; inactive = no such curve, though single readings can be large or run the other way.

target: Polyunsaturated fatty acid lipoxygenase ALOX15 (Homo sapiens) (UniProt P16050); assay: Counterscreen qHTS for inhibitors of human arachidonate 12S-lipoxygenase (ALOX12): ALOX15 Assay; settings: purified ALOX15 enzyme activity; series mostly up to 110 µM
In short: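 Purified human ALOX15 (15hLO-1) at 40 nM in 25 mM HEPES, 0.01% Triton X-100, pH 7.5, preincubated with compound 15 min at RT. Then 50 uM arachidonic acid for 30 min; hydroperoxide detected by Fe-xylenol orange as the 573/405 nm absorbance ratio.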

Polyunsaturated fatty acid lipoxygenase ALOX15 (Homo sapiens), sequence (P16050 whole entry, looked up): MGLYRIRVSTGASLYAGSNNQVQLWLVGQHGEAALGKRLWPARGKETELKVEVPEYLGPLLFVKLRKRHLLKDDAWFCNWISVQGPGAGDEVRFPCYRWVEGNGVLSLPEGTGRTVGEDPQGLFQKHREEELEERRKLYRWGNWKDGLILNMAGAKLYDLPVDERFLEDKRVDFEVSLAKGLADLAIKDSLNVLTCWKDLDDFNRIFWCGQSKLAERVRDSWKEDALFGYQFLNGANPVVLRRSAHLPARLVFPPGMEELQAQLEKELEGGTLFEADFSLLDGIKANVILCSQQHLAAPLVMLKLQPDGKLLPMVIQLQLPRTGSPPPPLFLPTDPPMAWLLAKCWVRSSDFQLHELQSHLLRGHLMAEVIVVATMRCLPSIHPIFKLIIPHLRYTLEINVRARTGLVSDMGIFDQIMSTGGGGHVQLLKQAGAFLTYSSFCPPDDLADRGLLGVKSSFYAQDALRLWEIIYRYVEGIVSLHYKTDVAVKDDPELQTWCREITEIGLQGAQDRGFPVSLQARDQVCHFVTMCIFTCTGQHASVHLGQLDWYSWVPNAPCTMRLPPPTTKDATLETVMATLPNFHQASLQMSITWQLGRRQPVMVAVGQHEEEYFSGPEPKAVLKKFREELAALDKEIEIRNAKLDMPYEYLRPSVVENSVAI

Compound | outcome
CNC(=O)c1cn2c(n1)CN([S+](C)(=O)[O-])CC2 | inactive
CN1CC(=O)N(C2CCCNC2)Cc2c(NC3CCC3)ncnc21 (stereo not drawn) | inactive
COc1ccc(CNc2ncnc3c2CN(C2CCNCC2)C(=O)CN3C)cc1OC | inactive
Cc1noc(C)c1S(=O)(=O)N1CCC(N2CCOC2=O)CC1 | inactive
COc1ccc(-c2nc(C3CC3)nc3c2CCN(C(=O)c2ccc(C(F)(F)F)cc2)CC3)cc1 | inactive
COc1ccc(-c2cc(C(=O)NCC(C)C)c3c(C4CCCN4)noc3n2)cc1 (stereo not drawn) | inactive
O=C1NCc2ccccc2CC12CCN(Cc1cc(O)cc(O)c1)C2 (stereo not drawn) | inactive
O=C1NCc2ccccc2CC12CCN(Cc1ccc(Cl)o1)C2 (stereo not drawn) | inactive
CCN1CCCCC12Cc1ccccc1CN(C(=O)C1CCN(C)CC1)C2 (stereo not drawn) | inactive
CN1CC(=O)N(C2CCCNCC2)Cc2c1ncnc2N1CCN(c2ncccn2)CC1 (stereo not drawn) | inactive
Cc1ccc2nc(C3CCCN(Cc4ccccc4)C3)[nH]c(=O)c2c1 (stereo not drawn) | inactive
O=C(c1cc(C2CC2)nc2onc(C3CCCNC3)c12)N1CCC(F)CC1 (stereo not drawn) | inactive
CNCc1sc2ccccc2c1C | inactive
Cc1ccccc1N(C)C1CN(C(=O)OC(C)(C)C)C1 | inactive
Cc1ccc(C(=O)N2CCC3(CC(C(C)C)=NO3)C2)cc1 (stereo not drawn) | inactive
O=C1NCc2ccccc2CC12CCN(Cc1ccc(Br)s1)CC2 | inactive
CC(=O)Nc1ccc(CN2CCCC23Cc2ccccc2CN(C(=O)CCC(=O)O)C3)cc1 (stereo not drawn) | inactive
CN1CCN(CC2(N)CCCCC2)CC1 | inactive
NCC(C1CCCCC1)N1CCCC1 (stereo not drawn) | inactive

Compound | outcome
O=C1Nc2ccccc2CN(CC2CCCCC2)C12CCNCC2 | inactive
CN1CC(=O)N(C2CCCNC2)Cc2c(NCCc3ccccc3F)ncnc21 (stereo not drawn) | inactive
Fc1ccc(OC2CN(Cc3ccc(C(F)(F)F)cc3)C2)cc1F | inactive
O=C(NC1CCCC1)c1cc(C2CC2)nc2onc(C3CCCN3)c12 (stereo not drawn) | inactive
CCN1CCCC12Cc1ccccc1CN(C(=O)c1ccccc1)C2 (stereo not drawn) | inactive
Cn1nc(C2CCCN2)c2c(C(=O)NCc3ccc(F)cc3)cc(C3CC3)nc21 (stereo not drawn) | inactive
CCC(=O)N1Cc2ccccc2CC2(CCN(CCc3ccc(C)cc3)CC2)C1 | inactive
O=C(N1CCCC1)N1CCCC(c2nnc3n2CCNC3)C1 (stereo not drawn) | inactive
Cc1cc(C)c(CN2CCC3(Cc4ccccc4CNC3=O)C2)c(C)c1 (stereo not drawn) | inactive
CC(C)Nc1ncnc2c1CN(C1CCCNC1)C(=O)CN2C (stereo not drawn) | inactive
CC(=O)N1CCN(c2ncnc3c2CN(C2CCCNCC2)C(=O)CN3C)CC1 (stereo not drawn) | inactive
CN1CCC(C(=O)N2Cc3ccccc3CC3(CCCCN3CC3CCNCC3)C2)CC1 (stereo not drawn) | inactive
COCCCNc1nc2c(S(=O)(=O)c3c(C)cc(C)cc3C)nnn2c2ccccc12 | inactive
COc1cccc([S+](=O)([O-])N2CCn3c(nn(-c4ccc(Cl)cc4)c3=O)C2)c1 | inactive
O=C1NC(=NC2CCCC2)C2(CCN(CC3CCCCC3)CC2)N1c1cc(F)cc(F)c1 | inactive
COCCNC(=O)c1cc(-c2ccc(OC)cc2)nc2onc(C3CCNC3)c12 (stereo not drawn) | inactive
O=Cc1ccc(-c2ccc(O)cc2)cc1 | inactive
COc1ccc(N2CC3CCC(C2)N3Cc2cccc(Cl)c2)cc1 | inactive
COc1cccc(N2C(=O)NC(=NC3CCCCC3)C23CCCN(C(=O)c2ccccc2)C3)c1 (stereo not drawn) | inactive
